For five compounds, composite z-score and z-score results are on record in PubChem BioAssay.

Activity calls are given as the source filed them.

For experiment [1], the system named is Plasmodium falciparum Sir2 (PF13_0152, Sir2A). Nature of the experiment: Plasmodium falciparum Sir2A binding compounds – biochemical, small-molecule microarray, 635 nm fluorescence, primary screen (AID 1098).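 Further: score merges spot fluorescence intensity with its signal-to-noise ratio.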 To be noted: fluorescence 635 nm, higher = more signal.
The nature of experiment [2]: probe aDKK1 binding to arrayed compounds – biochemical, biotinylated probe, 635/667 nm fluorescence, primary screen (AID 1099).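 Further: score merges 667nm spot fluorescence with signal to noise across triplicate slides.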 The conditions noted are these: small-molecule microarray, higher = more signal.
Experiment [3] is described as follows: probe aCHRDL2 binding to arrayed compounds – biochemical, biotinylated probe, 635/667 nm fluorescence, primary screen (AID 1100). To be noted: small-molecule microarray, higher = more signal.
The nature of experiment [4]: change in splice reporter luminescence, either direction, cell-based, HEK293, spliceosome inhibition project, primary screen (AID 1101).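 Further: HEK293 cells carrying a splicing-competent luciferase reporter gene; test concentration not given here.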 To be noted: HEK293 splicing luciferase reporter, 24 h, higher = more signal, called active from +8 up or from −8 down. (A reporter such as luciferase makes a cellular process visible.)
The target of experiment [5] is Fibroblast growth factor 10 (Homo sapiens) (UniProt O15520). Description: compounds binding fibroblast growth factor 10 – biochemical, small-molecule microarray, 635 nm fluorescence, primary screen (AID 1102). To be noted: FGF10 binding, fluorescence 635 nm, higher = more signal.
Chain of Fibroblast growth factor 10 (Homo sapiens) (O15520 whole entry, looked up): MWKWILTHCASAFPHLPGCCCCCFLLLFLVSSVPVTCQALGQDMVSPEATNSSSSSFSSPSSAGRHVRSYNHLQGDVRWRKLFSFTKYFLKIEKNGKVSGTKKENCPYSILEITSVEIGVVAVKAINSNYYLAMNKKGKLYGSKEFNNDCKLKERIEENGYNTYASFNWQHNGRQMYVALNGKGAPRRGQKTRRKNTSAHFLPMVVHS
Experiment [6] concerns glycogen synthase kinase-3 (GSK3A per assay name; protocol says GSK3B). Description: compounds binding glycogen synthase kinase-3 – biochemical, small-molecule microarray, 635 nm fluorescence, GSK3A, primary screen (AID 1103). Further: the record names both GSK3A and GSK3B. To be noted: fluorescence 635 nm, higher = more signal.
Experiment [7] deals with Epidermal growth factor receptor (Homo sapiens) (UniProt P00533). Nature of the experiment: compounds binding epidermal growth factor receptor – biochemical, small-molecule microarray, 635 nm fluorescence, primary screen (AID 1104).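 Further: score merges 667 nm emission intensity with spot signal to noise over triplicate slides.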 To be noted: EGFR binding, higher = more signal.
Chain of Epidermal growth factor receptor (Homo sapiens) (P00533 whole entry, looked up): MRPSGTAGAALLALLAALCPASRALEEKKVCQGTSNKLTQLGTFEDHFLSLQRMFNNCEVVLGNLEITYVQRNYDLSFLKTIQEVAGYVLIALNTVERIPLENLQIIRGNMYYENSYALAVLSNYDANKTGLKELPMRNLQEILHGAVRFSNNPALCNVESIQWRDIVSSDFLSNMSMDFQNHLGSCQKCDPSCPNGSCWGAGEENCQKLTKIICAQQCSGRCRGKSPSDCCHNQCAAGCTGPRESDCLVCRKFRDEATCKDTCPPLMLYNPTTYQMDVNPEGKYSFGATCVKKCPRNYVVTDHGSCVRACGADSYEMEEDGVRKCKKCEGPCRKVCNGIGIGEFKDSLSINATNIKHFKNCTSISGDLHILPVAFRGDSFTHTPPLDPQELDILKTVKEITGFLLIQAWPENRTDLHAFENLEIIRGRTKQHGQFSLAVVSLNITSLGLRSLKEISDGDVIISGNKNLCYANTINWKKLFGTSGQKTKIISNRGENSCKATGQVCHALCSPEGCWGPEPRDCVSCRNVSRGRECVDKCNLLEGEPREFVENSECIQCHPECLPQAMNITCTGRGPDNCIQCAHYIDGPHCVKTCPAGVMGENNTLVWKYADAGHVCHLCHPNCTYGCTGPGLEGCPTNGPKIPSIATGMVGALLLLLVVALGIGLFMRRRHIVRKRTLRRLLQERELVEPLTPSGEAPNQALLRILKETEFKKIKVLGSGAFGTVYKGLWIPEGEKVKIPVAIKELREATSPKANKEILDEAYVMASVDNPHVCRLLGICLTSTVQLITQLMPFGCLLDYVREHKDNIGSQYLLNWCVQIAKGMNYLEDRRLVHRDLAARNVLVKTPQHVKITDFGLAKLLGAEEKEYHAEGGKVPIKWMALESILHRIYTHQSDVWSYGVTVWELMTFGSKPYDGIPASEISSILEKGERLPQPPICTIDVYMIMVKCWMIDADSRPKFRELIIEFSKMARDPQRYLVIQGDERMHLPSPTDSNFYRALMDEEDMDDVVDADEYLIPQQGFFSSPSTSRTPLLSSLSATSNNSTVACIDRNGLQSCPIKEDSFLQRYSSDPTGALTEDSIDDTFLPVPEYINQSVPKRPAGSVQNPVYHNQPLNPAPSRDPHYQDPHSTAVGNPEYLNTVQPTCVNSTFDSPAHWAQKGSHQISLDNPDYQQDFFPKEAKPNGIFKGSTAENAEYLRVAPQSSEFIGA
Experiment [8] deals with Follistatin-related protein 3 (Homo sapiens) (UniProt O95633). Description: compounds binding follistatin-related protein 3 – biochemical, small-molecule microarray, 635 nm fluorescence, primary screen (AID 1105).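 Further: score merges emission near 667 nm and signal to noise per printed spot across three slides.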 The conditions noted are these: FSTL3 binding, higher = more signal.
Chain of Follistatin-related protein 3 (Homo sapiens) (O95633 whole entry, looked up): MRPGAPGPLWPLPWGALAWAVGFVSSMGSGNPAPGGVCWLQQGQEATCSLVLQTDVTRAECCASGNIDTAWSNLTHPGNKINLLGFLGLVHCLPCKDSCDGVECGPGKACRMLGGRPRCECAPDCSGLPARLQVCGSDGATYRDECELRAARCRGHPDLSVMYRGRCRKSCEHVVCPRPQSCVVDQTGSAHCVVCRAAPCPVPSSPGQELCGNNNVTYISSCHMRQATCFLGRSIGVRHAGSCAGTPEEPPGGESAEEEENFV
For experiment [9], the target named is Dickkopf-related protein 1 (Homo sapiens) (UniProt O94907). Description: small molecules binding DKK1 protein – biochemical, small-molecule microarray, 635 nm fluorescence scan, primary screen (AID 1106).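 Further: score merges emission near 667 nm with signal to noise over three replicate slides.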 The conditions noted are these: higher = more signal.
Chain of Dickkopf-related protein 1 (Homo sapiens) (O94907 whole entry, looked up): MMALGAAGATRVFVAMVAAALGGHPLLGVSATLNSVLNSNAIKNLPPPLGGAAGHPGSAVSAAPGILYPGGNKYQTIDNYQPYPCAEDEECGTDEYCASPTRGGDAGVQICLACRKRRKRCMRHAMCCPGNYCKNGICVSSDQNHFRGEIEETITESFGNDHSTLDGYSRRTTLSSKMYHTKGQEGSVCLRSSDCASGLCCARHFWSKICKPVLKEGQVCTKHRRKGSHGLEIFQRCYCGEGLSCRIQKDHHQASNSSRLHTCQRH
The subject of experiment [10] is Inhibin beta A chain (activin A). Nature of the experiment: small molecules binding activin A – biochemical, small-molecule microarray, 635 nm fluorescence scan, primary screen (AID 1107).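 Further: mouse activin A protein probed at 4.33 µg/mL on printed slides; score merges bound-protein fluorescence near 667 nm with spot signal-to-noise.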 To be noted: INHBA, higher = more signal.
Experiment [11] has as its system Human papillomavirus type 1a protein E7 (residues 44-93). Nature of the experiment: small molecules binding HPV E7 44-93 – biochemical, small-molecule microarray, residues 44-93, 635 nm fluorescence, primary screen (AID 1108).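 Further: E7 fragment applied at 1 µg/mL in TBST for 1 h at 4 C; score combines spot fluorescence with its signal to noise ratio.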 The conditions noted are these: fluorescence 635 nm, higher = more signal.
Experiment [12] can be described thus: hepatitis C replication reporter changes, two-sided – Huh7 cells, luciferase reporter, HCV replication inhibitor project, primary screen (AID 1109).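 Further: huh7 hepatoma cells harbouring a luciferase neomycin HCV replicon reporter; luciferase luminescence as measure of HCV replicon replication; test concentration not given here.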 To be noted: Huh7 HCV replicon luciferase reporter, 48 h; higher = more signal.
In experiment [13] the target is Left-right determination factor 2 (Homo sapiens) (UniProt O00292). Description: small molecules binding LEFTY2 protein – biochemical, small-molecule microarray, 635 nm fluorescence scan, primary screen (AID 1110). To be noted: higher = more signal.
Chain of Left-right determination factor 2 (Homo sapiens) (O00292 whole entry, looked up): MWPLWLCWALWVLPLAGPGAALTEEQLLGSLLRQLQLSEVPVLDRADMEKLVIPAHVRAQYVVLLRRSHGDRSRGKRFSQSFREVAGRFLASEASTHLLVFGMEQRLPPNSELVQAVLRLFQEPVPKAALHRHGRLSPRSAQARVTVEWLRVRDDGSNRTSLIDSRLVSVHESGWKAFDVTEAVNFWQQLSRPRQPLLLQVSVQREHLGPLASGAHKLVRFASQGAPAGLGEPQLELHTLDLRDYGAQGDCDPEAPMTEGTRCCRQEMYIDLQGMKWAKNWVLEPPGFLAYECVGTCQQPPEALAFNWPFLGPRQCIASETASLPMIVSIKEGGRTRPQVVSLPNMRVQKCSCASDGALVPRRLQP
The target of experiment [14] is Calmodulin-1 (Homo sapiens) (UniProt P0DP23). Description: small molecules binding calmodulin-1 with EGTA – biochemical, small-molecule microarray, Cy5-labelled CALM1, profiling panel (AID 1111).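 Further: labelled calmodulin applied in Tris saline Tween buffer holding calcium plus EGTA and DTT.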 To be noted: Cy5-CALM1 binding fluorescence, higher = more signal.
The target is the same in experiment [15]. Nature of the experiment: small molecules binding Ca-loaded calmodulin-1 – biochemical, small-molecule microarray, Cy5-labelled CALM1, plus calcium, artefact control for SMM control-protein annotation, profiling panel (AID 1112).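 Further: score merges spot fluorescence with signal to noise from triplicate slides.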 The conditions noted are these: Cy5-CALM1 binding fluorescence, higher = more signal.
Experiment [16] in a line: probe aWnt5a binding to arrayed compounds – biochemical, biotinylated probe, 635/667 nm fluorescence, primary screen (AID 1113).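 Further: score merges 667 nm fluorescence intensity with signal-to-noise per printed feature.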 To be noted: small-molecule microarray, higher = more signal.
The nature of experiment [17]: probe aShh binding to arrayed compounds – biochemical, biotinylated probe, 635/667 nm fluorescence, primary screen (AID 1114).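 Further: probe is biotin-labelled aShh protein from a stem cell growth factor screen; measures binding of labelled protein to compounds printed on the slide; score merges feature fluorescence at 667 nm with signal-to-noise.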 The conditions noted are these: small-molecule microarray, higher = more signal.
The nature of experiment [18]: probe aNog binding to arrayed compounds – biochemical, biotinylated probe, 635/667 nm fluorescence, primary screen (AID 1115).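 Further: probe is biotinylated aNog protein used at 0.15 µg/mL for 1 h at 4 C; z-score combines 667 nm fluorescence of each spot with its signal to noise.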 To be noted: small-molecule microarray, higher = more signal.
Experiment [19] concerns the target Torsin-1A-interacting protein 1 (Homo sapiens) (UniProt Q5JTV8). Nature of the experiment: compound microarray binding of lysate hLAP1 – cell lysate, small-molecule microarray, COS7 lysate, 635/667 nm fluorescence, primary screen (AID 1116). To be noted: 635 nm fluorescence, higher = more signal.
Experiment [20] has as its target Alpha-bungarotoxin (Bungarus multicinctus) (UniProt P60615). Description: compounds binding labelled alpha-BTX control protein – biochemical, small-molecule microarray, Alexa647 label, 635/667 nm fluorescence, artefact control for SMM control protein annotation, profiling panel (AID 1117). The conditions noted are these: alpha-BTX-A647 binding fluorescence, higher = more signal.

Chain of Torsin-1A-interacting protein 1 (Homo sapiens) (Q5JTV8 whole entry, looked up): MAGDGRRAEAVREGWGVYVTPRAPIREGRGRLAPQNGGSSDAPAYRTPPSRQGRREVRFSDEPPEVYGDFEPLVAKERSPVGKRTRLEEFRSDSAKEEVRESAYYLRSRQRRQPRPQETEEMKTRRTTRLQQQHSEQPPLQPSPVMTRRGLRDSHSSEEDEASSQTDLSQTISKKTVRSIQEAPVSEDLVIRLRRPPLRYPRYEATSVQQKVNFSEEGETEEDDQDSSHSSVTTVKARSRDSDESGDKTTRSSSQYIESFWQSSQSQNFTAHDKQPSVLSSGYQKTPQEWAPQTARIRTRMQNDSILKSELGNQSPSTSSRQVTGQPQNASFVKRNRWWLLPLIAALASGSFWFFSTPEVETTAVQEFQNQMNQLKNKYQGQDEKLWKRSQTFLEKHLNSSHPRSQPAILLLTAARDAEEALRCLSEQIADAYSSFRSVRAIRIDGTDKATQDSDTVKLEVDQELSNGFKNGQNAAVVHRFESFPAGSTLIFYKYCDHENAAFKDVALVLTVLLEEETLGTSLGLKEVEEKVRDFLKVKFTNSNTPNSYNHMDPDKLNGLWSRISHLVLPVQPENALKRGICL
Chain of Alpha-bungarotoxin (Bungarus multicinctus) (P60615 whole entry, looked up): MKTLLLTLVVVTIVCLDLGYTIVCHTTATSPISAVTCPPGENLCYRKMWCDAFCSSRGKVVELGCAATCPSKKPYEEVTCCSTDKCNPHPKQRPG

On to `C=C(C(=O)CC[C@H](OC(=O)c1ccccc1-c1ccccc1C(=O)O)c1ccccc1OCCO)C(C)C`, for which the composite z-score was 1.01 in [1]; -0.175 in experiment [2]; -0.459 in experiment [3]; 0.238 in experiment [5]; 0.304 in experiment [6]; -0.388 in experiment [7]. The composite z-score in [8] was 0.176; in [9] it was 0.273; in [10], 1.16; in [11], 0.649; in experiment [13], 0.346; in experiment [14], -0.246. Also, the composite z-score in experiment [15] was -0.4; in experiment [16] it was -0.0573; in experiment [17], 0.108; in experiment [18], 0.0718; in experiment [19] it was 1.31; in experiment [20], 1.26. In addition, the values for the z-score in experiment [4] and in [12] were -0.456 (inactive) and -1.59, respectively.
As to `CCN(CC)c1ccc(N2CC=CC34O[C@@H]5/C=C\CCC(C)OC(=O)C5[C@H]3C(=O)N(C(C)CO)[C@@H]4C2=O)cc1` (stereo not given in full), the composite z-score in [1] was -0.516; in [2], -0.47; in [3] it was -0.514; in [5], -0.408; in experiment [6], -0.189; in experiment [7], -0.455. For the same compound, the composite z-score was -0.159 in experiment [8]; 0.492 in [9]; 1.5 in experiment [10]; -0.344 in experiment [11]; -0.292 in experiment [13]; -0.847 in experiment [14]. Also, the composite z-score in experiment [15] was -1.66; in experiment [16], -0.0346; in [17], -0.0709; in experiment [18] it was -0.318; in experiment [19], 0.187; in [20] it was -1.04. Moreover, the z-score in experiment [4] is 0.0828 (inactive); in experiment [12], 0.0645.
For the compound `Cc1ccc(N2C(=O)c3ccccc3[C@](C)(C(=O)NCc3ccccc3)[C@@H]2c2ccc(CO)cc2)nc1`, the composite z-score in [1] was 1.39; in [2], 0.499; in experiment [3], 0.615; in experiment [5], 0.0497; in experiment [6], -0.341; in experiment [7], -0.219. For the same compound, the composite z-score was -0.192 in experiment [8]; 0.381 in [9]; 1.21 in experiment [10]; -0.192 in [11]; -0.0146 in [13]; -0.416 in [14]. The composite z-score in experiment [15] is -0.497; in experiment [16], 0.0079; in experiment [17], -0.0837; in [18], -0.108; in [19] it was 0.263; in experiment [20], -0.3. Also, the z-score in experiment [4] is -0.0691 (inactive); in [12] it was 0.478.
`C=C(COC)/C(=C/C[C@@H](OC(C)=O)c1ccc(CO)o1)c1cc(C(=O)OC)ccc1OC`: the composite z-score is 0.403 in [1]; -0.138 in experiment [2]; -0.0929 in experiment [3]; 1.17 in experiment [5]; 0.0212 in experiment [6]; -0.725 in [7]. The composite z-score was -0.185 in experiment [8]; -0.305 in [9]; 1.08 in experiment [10]; 0.531 in experiment [11]; -0.0379 in experiment [13]; -0.177 in experiment [14]. Besides, the composite z-score in experiment [15] was -0.9; in [16] it was -0.096; in experiment [17], 0.479; in experiment [18], 0.184; in [19], -0.315; in [20] it was 0.202. Moreover, the results for the z-score in experiment [4] and in experiment [12] were 0.36 (inactive) and -1.45, respectively.
`COC(=O)[C@@]1(Cc2ccc(F)cc2)[C@H]2c3cc(C(=O)N(C)C)n(Cc4c(CO)[nH]cc(C)c4=O)c3C[C@H]2CN1C(=O)c1ccccc1`: the composite z-score is -0.0424 in experiment [1]; 0.617 in [2]; 0.721 in experiment [3]; 0.663 in [5]; -0.271 in experiment [6]; 0.0656 in experiment [7]. The composite z-score in experiment [8] was -0.217; in experiment [9], -0.12; in experiment [10], 0.693; in experiment [11] it was -0.275; in experiment [13], -0.104; in [14], 0.263. The composite z-score in experiment [15] is -0.184; in [16], 0.0375; in experiment [17], 0.649; in experiment [18], 1.38; in experiment [19], 1.16; in [20], 0.0084. In addition, the z-score in [4] is -0.73 (inactive); in experiment [12] it was -0.573.
